We go through 93 molecules from PubChem BioAssay AID449762 (Southern Research Specialized Biocontainment Screening …, 2010).

Hit rate of the full screen: of about 330,000 compounds, about 1,900 (0.58%) were called active. Another 4% or so got no clear call; they are omitted. A selection follows. Measured potencies and affinities stand elsewhere. Unmarked numbers belong to inactive results. Rule as the data show it: inconclusive = inhibition above about 70% without an active follow-up result; inactive = below that.

The nature of the assay: M. tuberculosis growth inhibition, HTS (AID 449762).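 Also: bacterial growth assessed after seven days of incubation.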 As to conditions: M. tuberculosis H37Rv growth inhibition, 7H9 media; at 25 µM; hits give high values.
By inhibition is commonly meant the change of the read-out against control, counted positive when it falls. For `CC(C)Oc1ccc(/C(O)=C2/C(=O)C(=O)N(CCN(C)C)C2c2cccs2)cc1` (stereo not drawn), the inhibition is 4.08%.

For `CCCOc1ncnc2c1[nH]c1ccc(C)cc12`, the inhibition was 6.51%.

With `O=C(NCc1ccccc1)C(=O)Nc1nc(C23CC4CC(CC(C4)C2)C3)cs1`, the inhibition was 1.12%.

With `O=C(NCc1ccccn1)C(=O)Nc1nc(-c2ccccc2)cs1`, the inhibition was 55.8%.

Consider `COc1ccc(C)cc1NC(=O)C(NC(=O)c1cc(OC)c(OC)c(OC)c1)C(C)C` (stereo not drawn), for which the inhibition is 0.19%.

Take `S=C(NC1CCCCCC1)NC1CCCC1`: the inhibition was 1.4%.

In the case of `COc1cc(OC)c(C(=O)NNC(=S)NC2CCCCC2)cc1OC`, the inhibition was -2.47%.

Regarding `CCOc1ccccc1C(=O)Nc1nccs1`, the inhibition is -0.35%.

Consider `CCOc1cccc2cc(C(=O)Nc3cc(C)on3)c(=O)oc12`, for which the inhibition was 3.23%.

Take `CCN(CC)c1ccc(NS(=O)(=O)c2cn(C)c(=O)n(C)c2=O)c(C)c1`: the inhibition was -6.59%.

For the molecule `Cc1cc(C(=O)NNc2c(Cl)cccc2Cl)n(C(C)(C)C)n1`, the inhibition was -6.53%.

In the case of `COc1cccc(NC(=O)C2CCN(C(=O)[C@@H]3Cc4ccccc4CN3C(=O)OC(C)(C)C)CC2)c1`, the inhibition was 2.76%.

For the molecule `COc1cccc(/C=N/n2c(COc3ccccc3)n[nH]c2=S)c1`, the inhibition was 0.11%.

Turning to `Cc1cccc(/C=N/n2c(COc3ccccc3)n[nH]c2=S)c1`, the inhibition was 9.89%.

As for `Cc1ccsc1/C=N/NC(=O)Cc1ccc([N+](=O)[O-])cc1`, the inhibition is 0.13%.

As for `COC(=O)C1=C(c2ccc(F)cc2OCc2ccccc2)C[C@@H]2CC[C@H]1N2C(=O)NCc1ccc(C)cc1`, the inhibition is 11.4%.

Regarding `Cc1cc(=O)[nH]c(SCC(=O)NC2CCCCCC2)n1`, the inhibition is 1.87%.

With `Cc1nnc(SCC(=O)NC2CCCCC2)[nH]c1=O`, the inhibition is -4.1%.

For `COc1cc(C(=O)NNC(=O)c2cc(C)[nH]n2)cc(OC)c1OC`, the inhibition is -0.74%.

Turning to `COc1ccc(NC(=O)CN(C)C(=O)COc2ccccc2Cc2ccccc2)cc1`, the inhibition was 10.9%.

`COC(=O)CCCC1=CC2=CC(=O)C(C)(OC(=O)c3cccs3)C(=O)C2=CN1Cc1ccccc1` (stereo not drawn): the inhibition is -3.58%.

Regarding `Cc1[nH]c2ccccc2c1C(=O)C(=O)N1CCN(c2cccc(Cl)c2)CC1`, the inhibition is 13.6%.

`CCSc1ncnc2c1sc1nc3c(cc12)COC(C)(C)C3`: the inhibition was 3.08%.

Consider `CC1(C)Cc2nc3sc4c(SCC(=O)O)ncnc4c3cc2CO1`, for which the inhibition was 0.43%.

Turning to `Cc1ccc(C)c(NC(=O)CN(C)C(=O)c2cccc(S(=O)(=O)N3CCN(Cc4ccccc4)CC3)c2)c1`, the inhibition was 4.09%.

As for `OCCCn1c(CCNc2nc(-c3ccc(Cl)cc3)cs2)nc2cc(C(F)(F)F)ccc21`, the inhibition is 29.6%.

Take `CN1CCN(/N=C/c2cccc(Cl)c2Cl)CC1`: the inhibition was 4.06%.

`CN1CCN(/N=C/c2ccc(-c3ccccc3)cc2)CC1`: the inhibition was 4.56%.

As to `COC(=O)c1ccc(CS(=O)(=O)c2ccc(C)cc2)o1`, the inhibition is 2.36%.

`Cc1ccc(NC(=O)CC2OC(=O)c3ccccc32)cc1S(=O)(=O)N1CCCCCC1` (stereo not drawn): the inhibition was -3.23%.

Regarding `Cc1nn(CCc2nn[nH]n2)c2nc(-c3ccccc3)cc(C(F)(F)F)c12`, the inhibition was 3.42%.

Regarding `Cc1nn(CCc2nn[nH]n2)c2nc(-c3ccc(C4CCCCC4)cc3)cc(C(F)(F)F)c12`, the inhibition is 21.8%.

Take `CC(C)(C)c1ccc(C(=O)N2CCC(=O)N(C(COCc3ccccc3)Cc3ccccc3)CC2)cc1` (stereo not drawn): the inhibition was -7.28%.

For `C=CCNc1oc(-c2ccc(OCC)cc2)nc1C#N`, the inhibition was 0.33%.

As for `Cc1ccc(S(=O)(=O)N2CCN(Cc3nc4ccccc4n3C)CC2)cc1`, the inhibition is -10.2%.

`CC(OC(=O)c1nc(Cl)ccc1Cl)C(=O)Nc1ccc2c(c1)OCCO2` (stereo not drawn): the inhibition was 23.5%.

For the molecule `Cc1ccc(OCCCCNC2CCCCC2)c(C)c1`, the inhibition was 0.93%.

For `Cc1ccc(OCCCCN2CCCCC2)c(C)c1`, the inhibition was 0.08%.

As for `O=C(COC(=O)C1=Cc2ccccc2OC1)NCc1ccccc1`, the inhibition is -0.53%.

With `Cc1ccc2c(c1)N(CC(=O)OC(CC(C)C)C(=O)NC1CCCC1)C(=O)CO2` (stereo not drawn), the inhibition was 0.6%.

As for `Cc1nc(-c2ccccc2)sc1C1(C)CC(c2ccc(OC(F)(F)F)cc2)=NO1` (stereo not drawn), the inhibition was 1.65%.

In the case of `Cc1nc(NC(=O)c2ccccc2)sc1C1(C)CC(c2ccccc2F)=NO1` (stereo not drawn), the inhibition was -0.28%.

For `CN1C(=O)C(O)(CC(=O)c2cccnc2)c2ccccc21` (stereo not drawn), the inhibition was -2.52%.

On to `CCC1CN(C(=O)N2CCC(C(=O)NCc3ccc(C)o3)CC2)c2cc(C)ccc2O1` (stereo not drawn), for which the inhibition is -5.76%.

On to `Cc1ccnc(N/C=C(/NC(=O)c2ccccc2)C(=O)NN)n1`, for which the inhibition is 2.37%.

For `COc1ccc(-n2c(C)cc(C(=O)COC(=O)Cn3cnc4ccccc43)c2C)cc1`, the inhibition was 5.9%.

For the molecule `COc1ccc(C(=O)OCC2CC(c3ccccc3)=NO2)cc1OC` (stereo not drawn), the inhibition was 2.23%.

For `COc1ccccc1C1=NOC(COC(=O)c2ccc(Br)cc2)C1` (stereo not drawn), the inhibition was 66.3%.

Take `COC(C[C@H]1O[C@H]1C(=O)[C@@H](C)OCc1ccccc1)OC`: the inhibition was -3.98%.

Regarding `Cc1ccc(NC(=O)/C(C#N)=N/Nc2ccc(C(=O)O)cc2)c(C)c1`, the inhibition was -9.1%.

Take `CCOC(=O)C1CCN(Cc2coc3c(Cl)cc(Cl)cc3c2=O)CC1`: the inhibition was 10.8%.

As for `COc1ccc(F)cc1S(=O)(=O)NCc1ccccc1`, the inhibition is -3.97%.

Take `CCN(c1ccc(OC)cc1)S(=O)(=O)c1ccc2c(c1)CCN2C(=O)CCC(=O)O`: the inhibition was -2.77%.

With `CCOC(=O)N1CCC(=C2c3ccc(Cl)cc3CCc3cccnc32)CC1`, the inhibition is 2.73%.

On to `c1ccc2c(c1)CCc1ccccc1C2=C1CCNCC1`, for which the inhibition was -0.99%.

Consider `CC(C)(C)NC(=O)C(c1ccco1)N(C(=O)Cn1nnc(-c2ccc(F)cc2)n1)c1cccc(F)c1` (stereo not drawn), for which the inhibition was 5.34%.

For `Cc1cc(N2CCN(Cc3nc(-c4ccc(F)cc4)oc3C)CC2)cc(C)n1`, the inhibition is 9.44%.

For `Cc1cc(N2CCN(Cc3nc(-c4ccc(Cl)cc4)oc3C)CC2)cc(C)n1`, the inhibition is 15.9%.

Regarding `O=c1cnnc(SCCc2ccccc2)[nH]1`, the inhibition is -11.7%.

For `COc1ccc(-c2nnc3ccc(SC)nn23)cc1`, the inhibition is 12.5%.

As for `O=C(O)Cn1ccc2ccccc21`, the inhibition is -3.21%.

Consider `CC(C)Cn1c(CN2CCN(C)C(CCO)C2)nc2ccccc21` (stereo not drawn), for which the inhibition is -7.61%.

As for `CC(=O)Oc1ccc2oc(=O)c3c(c2c1)CCCN3C(=O)CN1CCN(c2ncccn2)CC1`, the inhibition was -4.05%.

For `O=C(CN1CCN(c2ncccn2)CC1)N1CCCc2c1c(=O)oc1ccc(O)cc21`, the inhibition was 6.59%.

Regarding `O=C(NCCNC(=O)c1ccc(Cl)cc1Cl)c1ccccn1`, the inhibition is 0.45%.

As for `CCCc1cc(=O)[nH]c(SCC(=O)N2c3ccccc3NC(=O)C2(C)C)n1`, the inhibition was 3.32%.

`CC1=C(C(=O)N2CCOCC2)C(c2cc(C)cs2)NC(=O)N1` (stereo not drawn): the inhibition is 2.64%.

Consider `Cc1ccc(F)cc1NC(=O)COC(=O)c1ccc2ncsc2c1`, for which the inhibition was -5.07%.

On to `c1ccc(C[C@H]2CN=C(Nc3ccccc3)N2CCC2CCCC2)cc1`, for which the inhibition was 30%.

As for `c1ccc(C[C@H]2CN=C(Nc3ccccc3)N2CCCC2CCCCC2)cc1`, the inhibition was 22.3%.

On to `O=C(O)C(Cc1c[nH]c2ccccc12)NS(=O)(=O)c1cccc(Cl)c1Cl` (stereo not drawn), for which the inhibition is -3.04%.

Turning to `COc1ccc(NC(=O)CN(C)CC(=O)Nc2sc3c(c2C#N)CCC3)cc1`, the inhibition is -8.9%.

As for `Cc1ccc(NC(=O)CN(C)CC(=O)Nc2sc3c(c2C(N)=O)CCC3)cc1`, the inhibition is 66.6%.

Take `CC(=O)OC(c1nc2ccccc2c(=O)n1C1CC2(OC1=O)c1ccccc1N1C(=O)C(C)(C)N(O)C12)C(C)C` (stereo not drawn): the inhibition was -6.29%.

Consider `Cc1ccc(N2C(=O)NC(=O)/C(=C/C=C/c3ccco3)C2=O)cc1`, for which the inhibition is 53.8%.

For `Cc1ccc(N2C(=O)NC(=O)/C(=C\C=C\c3ccco3)C2=O)cc1`, the inhibition is -4.11%.

`Cc1cc(NC(=O)CSCC(=O)N(C)Cc2ccc(F)cc2)no1`: the inhibition is -22.2%.

With `Cc1ccc(-c2csc3ncnc(Nc4ccc(C(=O)O)cc4)c23)cc1`, the inhibition was 6.21%.

Take `Fc1ccc(-c2csc3ncnc(Nc4ccc(N5CCOCC5)cc4)c23)cc1`: the inhibition is 28.8%.

On to `O=C1c2cccc3c([N+](=O)[O-])c(O)cc(c23)C(=O)N1Nc1ccccc1`, for which the inhibition was -8.23%.

For the molecule `O=C(Nc1ccccc1)NC1CCCCC1`, the inhibition was 7.91%.

For `CCC(=O)N1c2ccc(S(=O)(=O)NCc3ccccc3)cc2CC1C` (stereo not drawn), the inhibition is 3.62%.

Turning to `COc1nc(-c2ccccc2)cc(-c2ccccc2)n1`, the inhibition was 11.4%.

With `COc1ccc(-c2cc(-c3ccccc3)nc(NN)n2)cc1OC`, the inhibition was 2.81%.

Turning to `CC(C)Cn1c(SCC(=O)N2CCc3ccccc3C2)nc2cc(Cl)ccc2c1=O`, the inhibition was -3.67%.

As to `CCCCN(CC)CCNC(=O)c1cn(C)c(=O)c2c1c1ccccc1n2C`, the inhibition is -0.73%.

As to `Cc1cc(C)n2nc(CCc3ccccc3)nc2n1`, the inhibition is 0.58%.

With `CCCCC(=O)NNC(=S)NC(=O)c1cccc([N+](=O)[O-])c1`, the inhibition was 29%.

As to `CCCCCCCC(=O)NNC(=O)c1ccc([N+](=O)[O-])cc1`, the inhibition was 3.14%.

Regarding `COc1ccc2oc(=O)c(C(=O)NCc3ccc(C)cc3)cc2c1`, the inhibition is -2.24%.

As to `COc1cc2c(cc1OC)C1=C(C#N)CCC(=O)N1CC2`, the inhibition was 7.82%.

In the case of `Cc1cc(C)n(-c2nc(Nc3ccccc3)nc(-n3nc(C)cc3C)n2)n1`, the inhibition was 15.3%.

On to `CNc1nc(C)nc(-n2nc(C)cc2C)n1`, for which the inhibition was -0.69%.
